Screening data (PubChem)
Shown is part of a subset that was picked to be rich in hits.
HT1080NT lethal: qHTS for induction of synthetic lethality in tumor cells producing 2HG: qHTS for the HT-1080-NT fibrosarcoma cell line. actives 1.6% (n = 360,000). Potency, µM (top dose mostly 46.1 µM), without a hit: top-dose activity, negative = less viability, most hits filed as cytotoxic. HT-1080-NT fibrosarcoma viability, CellTiter-Glo ATP luminescence, 48 h;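 further: NT is the 2HG producing partner of a matched IDH1 knockdown line; potency means the concentration at half of the fitted maximal effect; 0% = DMSO-treated cells and -100% = media-only wells without cells; nearly all actives have a fitted effect of over 55% in size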
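HT-1080-NT fibrosarcoma cells (2HG-overproducing), 750 cells/well in RPMI with 5% FBS, dosed after 2 h and incubated 48 h at 37C. CellTiter-Glo luminescence normalized to DMSO and no-cell wells; concentration-response curves fitted and classed.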
IL1B secr inh: qHTS for Inhibitors of Inflammasome Signaling: IL-1-beta AlphaLISA Primary Screen | THP-1 LPS/ATP IL-1B secretion, AlphaLISA, 16 h; hits give low values | activity change, % at 57.5 µM | actives 4.7% (n = 360,000) | AID 743279, 2014; in the data active means activity change below about -50%; inconclusive means mostly about -30% to -49%
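THP-1 cells pretreated 1 hr with compounds (up to 57.5 uM final), then stimulated with LPS (250 ng/mL final) plus ATP (1.25 mM final); secreted IL-1B measured by AlphaLISA after 16 hr, decreased signal indicating inhibition.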
HT1080 IDH1KD tx: qHTS for induction of synthetic lethality in tumor cells producing 2HG: qHTS for the HT-1080-IDH1KD cell line | HT-1080 IDH1 knockdown viability, ATP luminescence, 48 h | Potency, µM (highest dose often 46.1 µM), for the others: at the top dose activity, negative = toxicity, usual class: cytotoxic | actives 2% (n = 360,000);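 further: potency means the concentration at half of the fitted maximal effect; 0% = DMSO wells and -100% = cell-free medium wells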
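CellTiter-Glo luminescence after 48 h compound exposure at 37 degrees C of IDH1-knockdown HT-1080 cells in 5% FBS RPMI. %Activity scaled between DMSO wells and cell-free media wells, with curves fitted and assigned curve classes.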
DT40 TDP1 CPT: qHTS for Inhibitors of human tyrosyl-DNA phosphodiesterase 1 (TDP1): qHTS in cells in presence of CPT; chicken DT40 Tdp1-/-;hTDP1 cells + 20 nM CPT, ATP luminescence, 48 h; actives 12% (n = 420,000); Potency, µM (titrated, usually from 46.2 µM), for the others: at the top dose activity change, negative = growth inhibition, hits mostly inhibitors; further: potency means the concentration at half of the fitted maximal effect; nearly all actives have a fitted effect of over 55% in size
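Chicken DT40 Tdp1-/- cells stably complemented with human TDP1 were seeded at 400 cells/well in medium containing 20 nM camptothecin, exposed to pin-transferred compounds, and grown at 37 °C for at least 48 hr. Viability was read as ATP luminescence.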
TDP1 cell noCPT: qHTS for Inhibitors of human tyrosyl-DNA phosphodiesterase 1 (TDP1): qHTS in cells in absence of CPT. DT40 Tdp1-/- hTDP1 cells, no CPT, ATP luminescence, 48 h. Potency, µM (series often up to 46.2 µM), inactives show top-dose activity change, negative = growth inhibition, most hits filed as inhibitors. actives 15% (n = 420,000); further: potency means the concentration at half of the fitted maximal effect; nearly all actives have a fitted effect of over 55% in size
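Cells were dispensed at 400 per well, compounds added by pin tool, plates incubated ≥48 hr at 37 °C, then CellTiter-Glo added for 30 min at room temperature before luminescence reading. Line: DT40 Tdp1-/- complemented with hTDP1; camptothecin omitted.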
ALOX12 inh: Primary qHTS assay for inhibitors of human arachidonate 12S-lipoxygenase (ALOX12): Round 2. purified 12hLO, xylenol orange hydroperoxide absorbance. Polyunsaturated fatty acid lipoxygenase ALOX12 (Homo sapiens), P18054. actives 1.1% (n = 580,000). Potency, µM (series often up to 108 µM), inactives show at the top dose activity change, negative = inhibition, most hits filed as inhibitors. AID 1671190, 2021; further: potency means the concentration at half of the fitted maximal effect
Target sequence (P18054 whole entry, looked up): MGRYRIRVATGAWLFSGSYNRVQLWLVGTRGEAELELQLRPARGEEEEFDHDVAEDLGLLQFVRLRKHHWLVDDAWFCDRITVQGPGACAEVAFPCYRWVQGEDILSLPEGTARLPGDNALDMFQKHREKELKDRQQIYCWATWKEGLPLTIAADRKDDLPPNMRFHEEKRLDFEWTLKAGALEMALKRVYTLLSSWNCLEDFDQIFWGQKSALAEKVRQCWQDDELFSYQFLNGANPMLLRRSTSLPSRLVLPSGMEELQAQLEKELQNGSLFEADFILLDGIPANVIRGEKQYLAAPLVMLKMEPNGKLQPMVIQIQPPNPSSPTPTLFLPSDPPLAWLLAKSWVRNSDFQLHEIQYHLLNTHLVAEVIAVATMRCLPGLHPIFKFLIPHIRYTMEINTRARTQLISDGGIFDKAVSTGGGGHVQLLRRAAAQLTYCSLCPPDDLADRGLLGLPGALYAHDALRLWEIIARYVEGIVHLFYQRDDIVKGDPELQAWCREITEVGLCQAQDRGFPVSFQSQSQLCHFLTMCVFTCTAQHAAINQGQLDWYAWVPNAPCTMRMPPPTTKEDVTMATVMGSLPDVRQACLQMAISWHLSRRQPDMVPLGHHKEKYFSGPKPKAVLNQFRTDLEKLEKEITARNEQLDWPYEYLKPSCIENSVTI
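Purified human 12hLO at 150 nM in 25 mM Hepes, 0.01% Triton X-100, pH 7.0, preincubated 15 min at room temperature with compound. Reaction started with 40 uM arachidonic acid, 30 min at room temperature. Hydroperoxide measured by Fe-xylenol orange, 573/405 nm absorbance ratio.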
* = called active by the depositor; ? = inconclusive; . = not tested or not shown. Unless noted, the call rests on the fitted dose curve; in most records, active means well fitted curve in the direction sought with a large enough effect; inconclusive means small, poorly fitted or top-dose-only effect, or another doubt; inactive means no such curve, though single readings can be large; an effect the other way counts as inactive or inconclusive. Unless noted, on the % scale 0 is the no-effect control and ±100 the full control effect.

SMILES | HT1080NT lethal | IL1B secr inh | HT1080 IDH1KD tx | DT40 TDP1 CPT | TDP1 cell noCPT | ALOX12 inh
Cn1c(=O)c2c(nc(CN(Cc3ccccc3)Cc3ccccc3)n2Cc2ccccc2)n(C)c1=O | . | . | . | . | . | 23%
COc1ccc(CC(=O)Nc2nc(-c3cc(OC)ccc3OC)cs2)cc1 | -19% | -88* | -10% | ? | ? | -1%
COc1ccc(C(CNC(=O)CSc2ccccc2C)N(C)C)cc1 (stereo not given) | -20% | -5 | -1% | 7% | ? | 15%
CC(=O)Cc1cc(O)c2ccccc2c1OC(=O)c1ccccc1 | ? | 27 | ? | ? | 15µM* | -15%
Cc1cc(C(=O)NCC2CCC3(CCN(Cc4ccc(-c5ccccc5)cc4)CC3)O2)n(C)n1 (stereo not given) | . | . | . | ? | 4.6µM* | 12%
Cc1cccc(C(=O)Nc2nc(C)c(C(=O)Nc3ccc4c(c3)CCC4)s2)c1 | 11µM* | 3 | ? | 23µM* | ? | ?
COc1ccc(C)cc1Nc1n[n+](-c2ccccc2)c(-c2c(OC)ccc3ccccc23)s1 | ? | -75* | ? | 5.8µM* | 5.2µM* | ?
O=C(CN1CCOCC1)N/N=C/C(Br)=C\c1ccccc1 | -18% | ? | -1% | 12µM* | 10µM* | 10%
CCOC(=O)c1c(NC(=O)C2c3ccccc3Oc3ccccc32)sc(C(=O)N(CC)CC)c1C | -9% | -19 | -11% | 18µM* | 23µM* | 4%
COc1ccc(C(=O)N2CCc3ccc(C(=O)NCc4cccc(F)c4)cc32)cc1 | . | . | . | . | . | 47%
Fc1cc(Cl)ccc1NC1=NCCCCC1 | 3% | -67* | 1% | -12% | -3% | 5%
Cc1ccc(C(=O)CCC(=O)N(C)CC(=O)Nc2ccccc2Br)cc1 | 4% | -5 | 0% | 1% | -8% | -13%
COc1ccc2[nH]c(C(=O)N/N=C/c3ccc(O)cc3O)cc2c1 | ? | 102 | 2.3µM* | 4.6µM* | 3.7µM* | 94%
Cc1ccccc1OCC(=O)Nc1cccc2cccnc12 | . | . | . | . | . | 11%
Cc1ccc(C)c(CSc2cn(CCNC(=O)c3ccccc3F)c3ccccc23)c1 | . | . | . | ? | ? | 0%
O=C(NCCC1CCCCN1S(=O)(=O)c1cccs1)C(=O)Nc1ccc(F)cc1 (stereo not given) | -12% | -63* | ? | ? | ? | -14%
Cn1c(CN2CCCC2)nnc1C1CCN(C(=O)c2ccc(=O)[nH]c2)CC1 | . | . | . | . | . | -1%
CC(=O)N1CCC2(CC1)CCN(c1ccc(-c3ccccc3)cc1)CC2 | . | . | . | 10µM* | 8.2µM* | ?
CSCC[C@H](NC(=O)[C@H](Cc1ccccc1)n1c(=O)[nH]c2ccccc2c1=O)C(=O)N[C@@H](Cc1ccccc1)C(=O)O | 4% | 15 | 9% | 1% | 2% | 29%
C=CCN(c1ccc(C(=O)Nc2ccc(NC(C)=O)cc2)cc1)S(C)(=O)=O | 1% | 28 | -3% | ? | 23µM* | 4%
COCCn1nnnc1CN(CCc1ccccc1)Cc1cc2ccc(C)cc2[nH]c1=O | -2% | 0 | 0% | ? | 26µM* | 7%
CC(=O)Nc1ccc(S(=O)(=O)NCc2ccc3c(c2)cc(C)n3C)cc1 | -12% | 16 | -5% | -30% | ? | ?
